# Data as given in the supplement of paper PMC6555819.
# Assays:
# Test in all cases: PBM binding z-score (relative to random genomic background probes); higher = stronger binding; sequences stand for … in GC…GCGATTGACAGCGTAGAATGAAGG
# [1] = test system: PPARg:RXRa DBDmut IVT, anti-RXR (DBD mutation: RXRa K156A/R161A, NR concentration 270 nM, RXRa partner concentration 90 nM)
# How it was run: (§1)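 Binding z-scores were set against random background probes. The data came from custom Agilent 4×180K protein-binding microarrays carrying double-stranded probes with 34-nt variable regions, incubated 1 h with ligand-free nuclear receptor dimers. Partner-specific antibodies detected binding, and scanned fluorescence was regression-normalized.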
# [2] = test system: PPARg:RXRa IVT, anti-PPARg (NR concentration 270 nM, RXRa partner concentration 90 nM)
# How it was run: as §1
# [3] = test system: PPARg DBDmut:RXRa IVT, anti-PPARg (DBD mutation: PPARg1 K132A/R137A, NR concentration 270 nM, RXRa partner concentration 90 nM)
# How it was run: as §1
# [4] = test system: PPARg DBDmut IVT, anti-PPARg (DBD mutation: PPARg1 K132A/R137A, NR concentration 270 nM)
# How it was run: as §1
# [5] = test system: PPARg homodimer (NR concentration 180 nM)
# How it was run: as §1
# [6] = test system: PXR:RXRa (NR concentration 270 nM, RXRa partner concentration 90 nM)
# How it was run: as §1
# [7] = test system: PXR homodimer (NR concentration 270 nM)
# How it was run: as §1
# [8] = test system: RARa:RXR (NR concentration 270 nM, RXRa partner concentration 90 nM)
# How it was run: as §1
# [9] = test system: RARa homodimer (NR concentration 270 nM)
# How it was run: as §1
# [10] = test system: RARb:RXRa (NR concentration 270 nM, RXRa partner concentration 90 nM)
# How it was run: as §1
# [11] = test system: RARb homodimer (NR concentration 270 nM)
# How it was run: as §1
# [12] = test system: RARg:RXRa (NR concentration 270 nM, RXRa partner concentration 90 nM)
# How it was run: as §1
# [13] = test system: RARg homodimer (NR concentration 270 nM)
# How it was run: as §1
# [14] = test system: RXRa DBDmut IVT, anti-RXR (DBD mutation: RXRa K156A/R161A, NR concentration 90 nM)
# How it was run: as §1
# [15] = test system: RXRa homodimer (NR concentration 180 nM)
# How it was run: as §1
# [16] = test system: THRa:RXRa (NR concentration 90 nM, RXRa partner concentration 90 nM)
# How it was run: as §1
# [17] = test system: THRa homodimer (NR concentration 90 nM)
# How it was run: as §1
# [18] = test system: VDR:RXRa (NR concentration 270 nM, RXRa partner concentration 90 nM)
# How it was run: as §1
# [19] = test system: VDR homodimer (NR concentration 270 nM)
# How it was run: as §1
Sequence,PBM binding z-score [1],PBM binding z-score [2],PBM binding z-score [3],PBM binding z-score [4],PBM binding z-score [5],PBM binding z-score [6],PBM binding z-score [7],PBM binding z-score [8],PBM binding z-score [9],PBM binding z-score [10],PBM binding z-score [11],PBM binding z-score [12],PBM binding z-score [13],PBM binding z-score [14],PBM binding z-score [15],PBM binding z-score [16],PBM binding z-score [17],PBM binding z-score [18],PBM binding z-score [19]
CGTTACGGGTCAAGGTTATAGCACGGGTGGTACG,2.15,3.69,0.343,-0.183,1.78,3.44,0.111,3.92,0.367,4.29,3.67,4.89,4.88,0.953,5.7,3.24,0.918,3.62,1.42
ACAGACAGGTGAGAGAAGGTAACTCAGCTGGACG,0.676,0.706,0.0985,-0.367,-0.0826,-0.372,-0.505,0.102,-0.00725,0.565,0.122,0.137,0.491,-0.484,0.333,1.69,-0.219,-0.382,-0.636
TTACCAAGGTGAGCGGAGGTCGTTGATCCAACTC,1.19,2.32,-0.403,-0.114,-0.196,4.22,0.00572,1.51,-1.17,1.92,1.72,1.31,1.18,-0.227,1.44,3.73,0.656,3.36,0.886
TATACAGGGTAAAAGGCCAGAGTACGAATGTCGA,1.68,2.88,1.57,1.04,1.27,0.286,0.409,0.32,0.622,1.85,1.6,1.56,1.59,-0.337,1.11,0.651,-0.663,0.433,0.418
AGAATGAGGTTATACGTAGATCAGGTAAGAAAGT,4.3,2.28,1.26,0.947,0.811,1.23,0.571,2,0.262,1.52,1.16,1.68,1.19,1.81,2.31,2.39,1.01,1.58,0.844
TCGAGTAGGCTAGTCGGGGCATTCAGCCAACATA,0.821,0.0917,-1.43,-1.24,-0.694,-0.462,-0.889,-0.446,-1.18,-0.223,-0.562,-0.554,-0.738,-0.313,-0.347,-0.266,-0.771,-0.402,-0.582
TTTATTAGTTGATTAGGGCAACCGAAACAGCGGA,1.46,2.1,1.84,1.94,1.68,0.473,0.839,0.832,2.38,1.24,0.918,0.811,0.769,0.442,0.586,0.999,0.89,0.643,0.951
ATATGTAGGTTAGCTGGGGCCATTCAGACTAGGC,6.72,5.67,1.64,1.69,1.13,2.87,0.538,1.33,0.314,1.21,1.17,0.84,0.74,0.565,0.845,4.13,0.768,1.97,0.832
TCTCGGAGGACACGAAAGGTCAAAGCTCGACATC,1.72,2.11,-0.166,-0.0155,3.27,5.39,1.21,5.48,1.41,4.55,5.19,5.82,6.04,1.63,5.82,4.18,1.76,4.67,2.51
ACTATTACTTGACTTAGGGCAACCGATACGACGC,0.692,0.81,1.57,1.96,1.24,0.284,0.533,0.623,1.42,0.876,1.06,0.943,1.1,0.983,0.745,0.888,1.1,0.428,0.484
ATAACAAGGTGATCGTGAGGTCGTTGATACTAAC,1.16,1.89,1.52,0.304,0.85,3.06,1.63,2.01,0.293,1.51,1.58,2.43,1.23,0.955,1.76,3.48,2.31,2.97,2.78
GCTTGTAGATCAAGGTTAAGAACGACTAAGCTAA,1.08,1.15,0.637,-0.445,0.356,0.364,-0.0676,0.827,0.211,0.716,0.388,0.414,0.334,0.11,0.789,1.25,-0.079,0.288,0.0114
ATCTCTAGGGAACAAGTTCAGTGAAAGAGAGGAC,0.484,0.703,0.478,0.258,0.773,1.36,1.25,0.667,0.314,1.3,1.49,0.977,1.13,0.71,0.649,0.823,0.263,1.48,2.43
GCGACTGGGGCAAAGCAGGTTACAATAAGGTTGG,4.73,3.71,-0.466,-0.774,0.387,0.661,-0.376,0.904,-0.625,1.06,1.15,0.682,0.779,-0.0572,0.668,3.11,0.0569,0.294,-0.351
TCTAGTTGGTCAAAGGTCGCACACTCGAAATGCG,3.09,5.25,1.76,1.51,4.25,3.78,0.71,5.01,1.36,3.29,3.14,4.78,2.91,1.27,5.6,2.48,0.836,3.18,1.26
AGAATGCGGTTACCAAAGATCAGGGAAACGCTTG,-0.0849,-0.0394,-0.888,-0.42,-0.659,-0.382,-0.939,-0.221,-0.366,0.18,-0.737,0.095,0.185,-0.735,0.309,-0.323,-1.27,-0.612,-1.02
CCTTACGGGTCACGATGTTATAGCACGACGAGCG,3.85,4.86,0.952,0.0806,2.01,3.41,0.295,4.22,0.866,4.39,3.21,5.22,5.07,0.775,5.71,2.88,0.472,3.73,0.567
TTACCAAGGTGAGCTGAGGTCGTTGTTCCAACTC,1.27,2.01,-0.911,-0.688,-0.161,5,0.345,2.16,-0.978,1.79,1.84,1.31,0.592,0.437,1.42,4.75,2.02,4.15,2.12
TCTTGTAGATCAGCAGGTTAAGCAAGCTGGCCAA,1.37,0.191,-0.396,0.0188,-0.763,0.022,-0.446,0.058,-1.03,0.0308,-0.0177,-0.192,-0.525,0.455,0.213,-0.00536,-0.897,0.275,-0.751
AGAATGAGGTTATACGTAGATCAGGGCAGAAAGT,4.01,2.15,0.485,0.402,0.774,1.45,1.34,1.82,0.705,1.51,1.33,1.72,1.08,1.89,2.36,2.43,1.05,1.67,1.47
CCTTACGGGTCACTCCAGGTTAAAGCATCGGAGT,2.31,3.73,-0.0185,-0.224,2.3,5.3,0.114,4.1,0.271,3.67,3.23,4.68,4.54,1.13,4.65,5.26,0.483,4.34,1.41
CCGAGTAGGTTATCGGGCATTCAGGCAACGGTGA,2.93,2.72,-1.04,-1.21,0.257,-0.121,-0.43,0.241,0.0766,0.742,0.614,0.431,0.479,-0.164,0.45,0.172,-0.196,-0.386,-0.435
ATATGGAGGTTACATCCGGGTCATTCAGGCTATG,2.72,3.63,1.46,0.791,2.15,4.57,2.76,4.94,0.676,2.88,3.23,4.87,2.66,1.17,4.23,4.11,2.74,5.05,3.3
TCATATAGGTAAAAGCTAGGTGAAAGTCCGATCT,3.84,2.83,1.06,1.08,0.659,0.255,0.0441,1.01,0.436,0.407,0.265,0.433,0.218,1.44,0.939,1.3,0.0247,0.608,-0.0504
TCTTGTAGATCAAAGGTTAAGCAAGCCGAAGCCT,2.3,4.26,1.03,0.316,0.998,2.14,-0.0892,3.34,-0.483,2.11,1.9,1.98,0.759,0.824,3.56,1.51,-0.503,1.65,-0.138
GCTATTAGTTGAAAGAGCAACCGAATGATTCTCG,0.238,-0.404,0.37,0.517,0.13,-0.39,-0.276,-0.118,0.294,-0.146,-0.533,-0.181,0.242,0.464,0.226,-0.376,-0.896,-0.419,-0.22
AGTCAAAGTTCAGGACGAGGTATCGTAAAGCACG,-0.507,0.996,0.0216,0.419,1.39,2.32,1.4,2.06,0.462,4.09,2.81,4.03,4.67,2.93,2.81,2.54,0.691,2.29,2.06
TAGCCTAAGTCAGATCGGGCCAGTATACGCTATA,-0.799,-0.632,-0.42,-0.19,-0.984,-0.436,-0.363,-0.593,-0.92,-0.258,-0.342,-0.329,-0.306,-0.669,-0.25,1.43,-0.221,-0.662,-0.691
TCAGACAGGTGAAGGTAAATCAGGTACGCAGTCG,2.98,1.27,-0.386,0.474,1.11,0.994,0.51,1.26,0.658,1.4,0.943,0.61,0.667,1.77,1.06,1.58,0.468,1.2,0.53
GCTAGCAGGCCATTTGGGGCACTCAATGACGGGC,1.12,0.8,-0.58,-1.74,-0.698,-0.594,-0.802,-0.159,-1.06,0.199,-0.0146,-0.154,0.3,-0.299,-0.112,0.771,-0.695,-0.555,-0.274
